# Screening data: PubChem, National Center for Advancing Translational Sciences (NCATS)
# NPC1 promoter act: activators of NPC1 promoter | 2.4% of 320,000 active | Huh7 NPC1 promoter luciferase reporter, 24 h | Potency, µM (top dose mostly 9.22 µM), for inactives: at the highest dose activation, usual class: activators | AID 485313; note: % of control where 0% means no effect; nearly all actives have a fitted effect of over 60% in size
#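 Stably transfected Huh7 (NPC1 promoter→luciferase), 1500 cells/well in Opti-MEM + 10% FBS, 2 h settle, then compound 24 h at 37 °C. Luminescence after 10 min with Amplite reagent.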
# Rab9 prom act: activators of Rab9 promoter | Huh7 Rab9 promoter-luciferase reporter, luminescence, 24 h | Potency, µM (highest dose often 9.22 µM), for inactives: top-dose activation, negative = inhibition, hits mostly activators | 2.8% of 320,000 active | AID 485297; note: % of control where 0% means no effect; nearly all actives have a fitted effect of over 60% in size
#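 Stable Rab9-luc Huh7, 1500 cells/well, 2 h settle; cmpd in DMSO, 24 h, 37 °C/5% CO2; luciferase reagent 10 min RT; luminescence.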
# ELG1 genotoxic: genotoxicity induction in ELG1-luciferase HEK293T cells. HEK293T ELG1-luciferase reporter, luminescence, 16 h. Potency, µM (doses to about 46 µM), without a hit: at the top dose activity change, positive = activation, usual class: activators. 1.3% of 330,000 active. AID 504466; note: % of control where 0% means no effect; nearly all actives have a fitted effect of over 60% in size
#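 Quantitative HTS format in 1536-well plates. HEK293T ELG1-luciferase reporter cells receive test compound and are incubated 16 hr at 37 °C, 5% CO2; ONE-Glo added, 30 min room temperature, then luminescence read.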
# SMN2 splice up: SMN2 splice variant enhancement. HEK293 SMN2-luciferase splicing reporter, luminescence, 30-36 h. 2.8% of 210,000 active. Potency, µM (doses to about 46.1 µM), without a hit: at the top dose activity change, positive = activation, actives largely listed as activators; note: % of control where 0% means no effect; nearly all actives have a fitted effect of over 55% in size
#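 HEK293 cells carry an SMN2 […]–luciferase reporter in which exon 7 inclusion puts luciferase in frame. Cells were plated 10-12 h before compound addition, then incubated 30-36 h at 37C. ONE-Glo luminescence was read; sodium butyrate at 4.5 mM final served as control.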
# FLuc counter: inhibits or activates purified firefly luciferase, miR-21 counter-screen; P08659; purified FLuc, Km substrates, luminescence inhibition; Potency, µM (series often up to 57.5 µM), inactives show at the top dose activity change, negative = inhibition, most hits filed as inhibitors; 6.9% of 360,000 active;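 note: plate controls were vehicle for no effect and reference inhibitor for full effect; nearly all actives have a fitted effect of over 55% in size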
# Target sequence (P08659 whole entry, looked up): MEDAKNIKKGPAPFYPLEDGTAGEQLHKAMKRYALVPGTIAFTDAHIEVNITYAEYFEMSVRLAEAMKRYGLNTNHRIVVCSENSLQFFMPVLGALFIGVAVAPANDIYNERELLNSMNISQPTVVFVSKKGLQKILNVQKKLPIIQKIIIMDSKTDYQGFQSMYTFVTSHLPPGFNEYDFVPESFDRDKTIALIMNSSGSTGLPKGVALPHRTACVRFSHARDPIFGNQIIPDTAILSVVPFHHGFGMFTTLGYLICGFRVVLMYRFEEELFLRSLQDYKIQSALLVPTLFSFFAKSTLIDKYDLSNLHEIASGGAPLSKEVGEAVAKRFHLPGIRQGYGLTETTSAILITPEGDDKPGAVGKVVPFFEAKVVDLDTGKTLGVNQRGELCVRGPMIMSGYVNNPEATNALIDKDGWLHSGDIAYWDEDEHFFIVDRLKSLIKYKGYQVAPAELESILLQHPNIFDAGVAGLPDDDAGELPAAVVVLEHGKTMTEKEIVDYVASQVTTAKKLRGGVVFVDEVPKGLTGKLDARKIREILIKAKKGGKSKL
#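 Biochemical qHTS of compounds, final roughly 60 µM downward over six points, against 10 nM purified firefly luciferase using Km concentrations of substrates (10 uM D-luciferin, 10 uM ATP) in Tris acetate pH 7.5 buffer; luminescence output.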
# Starred values were filed as active, the others as inactive; ? = inconclusive; . = no result shown; [ ] = another dose, or the depositor's remark. The list is not random: actives were taken first. Their share in the collection is about 7.4%. Calls come from the whole dose curve; as a rule, active = well fitted curve in the direction sought with a large enough effect; inconclusive = small, poorly fitted or top-dose-only effect, or another doubt; inactive = no such curve, though single readings can be large; an effect the other way counts as inactive or inconclusive. Potency is the fitted concentration of half-maximal effect.
SMILES,NPC1 promoter act,Rab9 prom act,ELG1 genotoxic,SMN2 splice up,FLuc counter
Cc1ccsc1/C=N\Nc1cn[nH]c(=O)c1Cl,6.0%,2.7%,20.6µM*,-0.2%,-19.6%
NS(=O)(=O)c1ccc(N/C=C\C(=O)c2ccc3ccccc3c2)cc1,7.3%,3.5%,3.7%,0.6%,2.5%
COc1ccc(S(=O)(=O)NCC(c2ccc(N(C)C)cc2)N2CCCC2)cc1F (stereo not given),.,.,.,.,-0.8%
CNC(=O)c1ccsc1NC(=O)c1sc2ccccc2c1Cl,?,?,14.8%,12.6µM*,3.79µM*
CCCCn1c(O)c(/C=C/C=C/C=Nc2ccccc2)sc1=S,-13.2%,1.0%,4.9%,-57.2%,10.7µM*
CCOc1ccc(-c2nc(-c3cccnc3)no2)cc1OCC,6.5%,0.8%,8.9%,-15.9%,?
O=C(COc1ccc(-c2ccccc2)cc1)N/N=C/c1cc(O)ccc1Br,0.4%,1.1%,0.2%,1.6%[1.84 µM],10.7µM*
CCCCn1c(N)c(N(CCC(C)C)C(=O)CSc2nnc(Nc3ccccc3)s2)c(=O)[nH]c1=O,-0.2%,1.5%,7.0%,11.6%,23.9µM*
Cc1ccccc1C(=O)Nc1cccc(C(=O)OCc2cc(=O)n3c4c(sc3n2)CCCC4)c1,.,.,.,.,0.4%
C/C(Cn1nnc([N+](=O)[O-])n1)=N\NC(=O)c1ccccc1O,-0.6%,-3.8%,-12.1%,.,10.7µM*
Cc1ccc(C(=O)O/N=C/c2ccc(N(C)C)cc2)cc1,1.3%,20.5%,13.4%,.,?
COc1ccccc1Cc1nc2ccccc2nc1SCC(=O)N(C)c1ccc(F)cc1,.,.,.,.,-8.6%
O=C(Cc1nc2ccccc2[nH]1)c1ccc(Cl)cc1,2.51µM*,2.51µM*,16.0%,.,6.01µM*
CCN(CC)c1ccc(/C=N/OC(C)C(=O)Nc2ccc(C)cc2)cc1 (stereo not given),0.8%,-0.3%,-2.4%,2.0%,?
N/C(=N\OC(=O)c1cccc(Br)c1)c1ccc(Br)cc1,24.2%,11.4%,12.2%,-5.1%,?
CC1CCc2c(sc3nc(-c4cc5ccccc5oc4=O)nc(Cl)c23)C1 (stereo not given),.,.,.,2.0%,2.39µM*
CCN1C(=O)/C(=C\c2ccncc2)SC1=S,-0.5%,0.6%,-0.3%,.,-0.5%
O=C(CSc1ccc2nc(-c3ccccc3)cn2n1)Nc1ccccc1C(F)(F)F,.,.,.,.,-11.1%
COc1cccc(-c2cc(C(=O)Nc3cccc(O)c3)no2)c1,?,?,?,8.0%,0.426µM*
O=C(Nc1ccc(F)cc1F)NC1CCCCCCC1,?,?,?,.,12µM*
Cc1ccc(C(=O)NC2CCCCCC2)cc1S(=O)(=O)N1CCOCC1,?,29.2%,?,.,-18.9%
NC(=O)C[C@@H](N)c1nn[nH]n1,.,.,.,-7.1%[9.22 µM],.
COc1ccc(-c2nc(CSCC(=O)N3CCN(c4ccccc4)CC3)c(C)o2)cc1,.,.,.,-8.6%,-17.6%
COc1ccc(NC(=O)N2CCc3ccccc3C2)cc1OC,3.7%,16.6%,?,.,?
O=C(Nc1ccc(F)cc1)c1oc2ccccc2c1NC(=O)C1CCCCC1,.,.,.,-3.2%,-3.1%
SMILES,NPC1 promoter act,Rab9 prom act,ELG1 genotoxic,SMN2 splice up,FLuc counter
CSc1nc2sc3c(c2c(=O)n1-c1ccc(C)cc1)CCCC3,.,.,.,-16.9%,0.5%
Cc1ccc(NC(=O)NCc2c(C)nn(C)c2C)cc1Cl,?,3.98µM*,?,15.8µM*,23.9µM*
O=C(c1ccco1)n1nc(-c2ccccc2)nc1NCc1ccco1,7.8%,17.7%,6.7%,?,-8.1%
Cc1[nH]c(N=Nc2ccccc2)nc1N=Nc1ccccc1,0.0%,-4.4%,8.1%,.,6.01µM*
NC(=S)N/N=C\c1ccccc1OCc1ccccc1,-4.2%,-5.8%,5.6%,-15.3%,-18.3%
CC1CCN(c2ccc(NC(=O)c3cccnc3)cc2)CC1,?,?,11.4%,28.2µM*,12µM*
COc1cc(NC(=O)NC2Cc3ccccc3C2)cc(OC)c1,5.2%,14.7%,7.5%,.,16.9µM*
Cc1ccc(-n2cc(CN3CCN(c4ccccn4)CC3)c(-c3ccc(F)cc3)n2)cc1,-4.9%,11.6%,-6.6%,.,15.1µM*
C=C1/C(=C\C=C2/CCC[C@]3(C)C([C@H](C)CCCC(C)(C)O)CC[C@@H]23)C[C@@H](O)C[C@@H]1O (stereo not given in full),.,.,.,-7.9%,.
